Twelve compounds from PubChem BioAssay (NCI) can be followed below.

Where “and” joins values, the source holds several entries; their conditions need not be identical. Identical values can stand only once. The panel holds about 83,000 compounds, 20% with a hit somewhere; the sample as a whole holds those more often.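 Note: values are percent growth. 100 is the growth of untreated cells, values between 100 and 0 indicate rising inhibition; between -100 and 0 indicates cell death.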 Calls of active or inactive are those of the source. Rule for the calls: active = growth percent below 10; inactive = the rest.

Holding throughout (assay): NCI-60 one-dose screen, 48 h (100 = growth as untreated, 0 = no growth, -100 = all killed)
One experiment relates to SR leukemia. The note with it: 10 µM unless noted.
A further experiment relates to RPMI-8226 leukemia. As to conditions: 10 µM.
A further experiment concerns OVCAR-8 ovarian. As to conditions: 10 µM.
In another experiment the test system is OVCAR-5 ovarian. The note with it: 10 µM.
Another experiment has as its system OVCAR-4 ovarian. As to conditions: 10 µM.
The next experiment deals with SK-OV-3 ovarian. The note with it: 10 µM.
The subject of the next experiment is IGROV1 ovarian. The note with it: 10 µM.
The test system of the next experiment is HS 578T breast. The note with it: 10 µM.
A further experiment has as its system NCI/ADR-RES ovarian. As to conditions: 10 µM.
For the next experiment, the system named is OVCAR-3 ovarian. As to conditions: 10 µM.

As to `Nc1ccc2cc3ccc(N)cc3nc2c1`, the growth in the experiment on SR leukemia was 106% (inactive) and 7.41% (active); with RPMI-8226 leukemia it was 77.5% (inactive) and 3.77% (active); in the experiment with OVCAR-8 ovarian, 88% (inactive) and -2.44% (active); in the experiment with OVCAR-5 ovarian, 84.9% (inactive) and 26.6% (inactive); with OVCAR-4 ovarian, 104% (inactive) and -5.13% (active); in the experiment with SK-OV-3 ovarian it was 78.5% (inactive) and 12.8% (inactive). Moreover, the growth in the experiment on IGROV1 ovarian was 111% (inactive) and 19.1% (inactive); with HS 578T breast it was 123% (inactive) and 23.6% (inactive); in the experiment on NCI/ADR-RES ovarian, 89.1% (inactive) and 12.6% (inactive).

`O=C(O)COc1ccc(OCC(=O)O)cc1`: the growth in the experiment on SR leukemia was 10.3% (inactive); in the experiment on RPMI-8226 leukemia, -15.6% (active); with OVCAR-8 ovarian, 13% (inactive); in the experiment on OVCAR-5 ovarian, 11% (inactive); in the experiment on OVCAR-4 ovarian, 21.4% (inactive); with SK-OV-3 ovarian, 11.4% (inactive). The growth with IGROV1 ovarian is 27.4% (inactive); in the experiment with HS 578T breast it was 20.9% (inactive); in the experiment on NCI/ADR-RES ovarian, 83.3% (inactive).

For the compound `COC(=O)C1C(O)C(C)C(O)C(C)C=C(C)C2=C3C(=C(C)C(=O)c4c(O)c(c(C)c(OC(C)=O)c43)NC(=O)C(C)=C/C=C\C(C)C(O)C(C)C1O)OCO2` (stereo not given), the growth with SR leukemia was 138% (inactive); with RPMI-8226 leukemia it was 118% (inactive); in the experiment on OVCAR-8 ovarian, 114% (inactive); in the experiment on OVCAR-5 ovarian, 104% (inactive); with OVCAR-4 ovarian, 108% (inactive); with SK-OV-3 ovarian, 116% (inactive). Further, the growth was 163% (inactive) with IGROV1 ovarian, 113% (inactive) in the experiment with OVCAR-3 ovarian, 116% (inactive) in the experiment with HS 578T breast and 121% (inactive) with NCI/ADR-RES ovarian.

Turning to `O=[N+]([O-])C1=C(c2ccccc2)SC=C(c2ccccc2)S1`, the growth with SR leukemia is 6.09% (active); with RPMI-8226 leukemia, 48.6% (inactive); in the experiment on OVCAR-8 ovarian, 71.4% (inactive); in the experiment on OVCAR-5 ovarian, 113% (inactive); in the experiment on OVCAR-4 ovarian, 87.4% (inactive); in the experiment on SK-OV-3 ovarian, 79.4% (inactive). Besides, the growth in the experiment on IGROV1 ovarian is 76.3% (inactive); in the experiment with OVCAR-3 ovarian, 73.6% (inactive); in the experiment with HS 578T breast, 85.7% (inactive); in the experiment with NCI/ADR-RES ovarian, 78.1% (inactive).

For `CC(=O)OCC(OC(C)=O)C(OC(C)=O)C(OC(C)=O)C(OC(C)=O)C(/C=N/Nc1ccccc1)=N/Nc1ccccc1` (stereo not given), the growth in the experiment with SR leukemia is 2.05% (active); in the experiment with RPMI-8226 leukemia, 60.6% (inactive); with OVCAR-8 ovarian it was 63.8% (inactive); in the experiment on OVCAR-5 ovarian it was 96.4% (inactive); in the experiment on OVCAR-4 ovarian, 82.6% (inactive); in the experiment on SK-OV-3 ovarian, 85.5% (inactive). Besides, the growth in the experiment on IGROV1 ovarian was 60.1% (inactive); in the experiment with OVCAR-3 ovarian, 71.8% (inactive); with HS 578T breast it was 73% (inactive); with NCI/ADR-RES ovarian, 72.4% (inactive).

Turning to `OC(CN1CCCC2CCCCC21)c1cc2ccccc2c2ccccc12` (stereo not given), the growth in the experiment on SR leukemia is -36.1% (active); in the experiment on RPMI-8226 leukemia, 15.8% (inactive); with OVCAR-8 ovarian, 51.6% (inactive); in the experiment with OVCAR-5 ovarian, 34.2% (inactive); in the experiment with OVCAR-4 ovarian, 29.1% (inactive); with SK-OV-3 ovarian, 37.7% (inactive). The growth in the experiment with IGROV1 ovarian was 58.1% (inactive); in the experiment on OVCAR-3 ovarian it was 30.6% (inactive); in the experiment with HS 578T breast, 26.1% (inactive); with NCI/ADR-RES ovarian, 17.4% (inactive).

For the compound `CCN(CC)c1ccc(NC(C(=O)c2ccccc2)c2ccccc2)cc1` (stereo not given), the growth was 14.3% (inactive) in the experiment with SR leukemia; 8.53% (active) in the experiment with RPMI-8226 leukemia; 9.32% (active) in the experiment on OVCAR-8 ovarian; 60.9% (inactive) in the experiment with OVCAR-5 ovarian; 65.2% (inactive) in the experiment on OVCAR-4 ovarian; 109% (inactive) in the experiment with SK-OV-3 ovarian. The growth was 59.4% (inactive) in the experiment with IGROV1 ovarian, -4.87% (active) in the experiment with OVCAR-3 ovarian, 46.1% (inactive) in the experiment on HS 578T breast and 25.4% (inactive) with NCI/ADR-RES ovarian.

For the compound `COC1OCC(O)C(O)C1O` (stereo not given), the growth is 109% (inactive) in the experiment with RPMI-8226 leukemia; 104% (inactive) in the experiment with OVCAR-8 ovarian; 110% (inactive) in the experiment with OVCAR-5 ovarian; 101% (inactive) in the experiment with OVCAR-4 ovarian; 111% (inactive) with SK-OV-3 ovarian; 98.9% (inactive) with HS 578T breast. In the experiment with NCI/ADR-RES ovarian, the growth is 110% (inactive).

Consider `CC(=O)Nc1cc(C)ccc1C`, for which the growth with SR leukemia was 98.8% (inactive); in the experiment on RPMI-8226 leukemia, 117% (inactive); with OVCAR-8 ovarian, 104% (inactive); in the experiment on OVCAR-5 ovarian it was 102% (inactive); in the experiment with OVCAR-4 ovarian, 104% (inactive); with SK-OV-3 ovarian, 102% (inactive). The growth in the experiment on IGROV1 ovarian was 108% (inactive); in the experiment on HS 578T breast, 90.4% (inactive); in the experiment with NCI/ADR-RES ovarian, 103% (inactive).

As to `CC(C)(C)CC(C)(C)c1ccc(OCCO)cc1`, the growth with SR leukemia is 85.5% (inactive); in the experiment with RPMI-8226 leukemia it was 124% (inactive); in the experiment on OVCAR-8 ovarian it was 108% (inactive); in the experiment with OVCAR-5 ovarian, 111% (inactive); in the experiment on OVCAR-4 ovarian, 124% (inactive); in the experiment on SK-OV-3 ovarian it was 116% (inactive). In addition, the growth in the experiment on IGROV1 ovarian was 108% (inactive); in the experiment on HS 578T breast, 94.6% (inactive); in the experiment on NCI/ADR-RES ovarian, 105% (inactive).

For the compound `Nc1c2ccccc2nc2ccccc12`, the growth was 0.28% (active) and 18.5% (inactive) and 24.2% (inactive) with SR leukemia; 43.6% (inactive) and -28.8% (active) and 43.7% (inactive) with RPMI-8226 leukemia; -30.4% (active) and 38.1% (inactive) and 29.2% (inactive) with OVCAR-8 ovarian; 78.4% (inactive) and 55.4% (inactive) in the experiment on OVCAR-5 ovarian; 4.83% (active) and 33.8% (inactive) and 56.2% (inactive) in the experiment on OVCAR-4 ovarian; 18.9% (inactive) and 40% (inactive) and 34.1% (inactive) with SK-OV-3 ovarian. Moreover, the growth with IGROV1 ovarian is 13.6% (inactive) and -40.3% (active) and 32.2% (inactive); with HS 578T breast, 44.9% (inactive) and 27.5% (inactive) and 82.2% (inactive); in the experiment on NCI/ADR-RES ovarian it was 7.27% (active) and 43.1% (inactive) and 37% (inactive).

Take `O=C1C=CC(=CC=C2C=CN(CCCCCCCCCCCO)C=C2)C=C1`: the growth with RPMI-8226 leukemia is 11.9% (inactive); with OVCAR-8 ovarian, 22.7% (inactive); in the experiment with OVCAR-5 ovarian, 55.4% (inactive); in the experiment on OVCAR-4 ovarian, 35.4% (inactive); with SK-OV-3 ovarian it was 45.4% (inactive); in the experiment on IGROV1 ovarian it was 41.2% (inactive). In addition, the growth with HS 578T breast is 35.6% (inactive); in the experiment with NCI/ADR-RES ovarian, 104% (inactive).
